This is an account of results in PubChem BioAssay (NCATS).

Experiment [1] can be described thus: Counterscreen qHTS for small molecule stabilizers of the endoplasmic reticulum resident proteome: GLuc-NoTag assay (AID 1508627).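 Note: SH-SY5Y cells given compound then 100 nM thapsigargin to empty ER calcium; 0% = thapsigargin alone and -100% = DMSO vehicle control.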 Conditions: Gaussia luciferase NoTag secretion counterscreen, luminescence, thapsigargin 100 nM for final 4 h; series mostly up to 76.4 µM. The essentials:
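SH-SY5Y cells stably expressing constitutively secreted GLuc without SERCaMP tag, exposed to compound for 19 hr, then to 100 nM thapsigargin for 4 hr at 37C. Medium luciferase was read by coelenterazine luminescence without lysis.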
For orientation: A counterscreen serves to expose hits that act by an unwanted route or on another target.

Experiment [2] is described as follows: Confirmatory qHTS for small molecule stabilizers of the endoplasmic reticulum resident proteome: Secreted ER Calcium Modulated Protein (SERCaMP) assay (AID 1508628). Note: nearly all actives have a fitted effect of over 40% in size. Note: potency is the fitted concentration of half-maximal effect. The following applies: SERCaMP secreted luciferase ER calcium/proteostasis reporter; series mostly up to 76.3 µM. The essentials:
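SH-SY5Y cells stably expressing GLuc-SERCaMP, treated 16 h with compound (primary 1.53, 7.67, 38.3 uM; confirmation 11 concentrations, up to 76.6 uM), then 100 nM thapsigargin for 4 h. Secreted Gaussia luciferase in medium read by coelenterazine luminescence.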
On the technique in general: qHTS replaces the single test concentration by a dilution series.

A short description of experiment [3]: Cell Viability qHTS for small molecule stabilizers of the endoplasmic reticulum resident proteome (AID 1508629).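 Note: human SH-SY5Y neuroblastoma cells carrying the GLuc-SERCaMP reporter; compound exposure about 46 h in total before the viability read; % is set by controls: 0 for no effect and ±100 for the full control effect.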 The following applies: cell viability counter-screen, 100 nM thapsigargin for final 4 h.
The target of experiment [4] is Lysosomal acid glucosylceramidase (Homo sapiens) (UniProt P04062). The experiment can be described thus: Glucocerebrosidase-p2 (AID 348; in the data active = potency below about 10 µM; note: potency is the fitted concentration of half-maximal effect). Conditions: purified GBA, blue fluorogenic substrate, 40 min. The method in brief: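 Compounds titrated from 0.6 nM upwards against 0.2 nM enzyme in pH 5.9 citric acid/KH2PO4, taurocholate, tween-20; blue fluorogenic substrate 80 uM, 40 min room temperature, stopped and read Ex 365/Em 440 for AC50.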
Chain of Lysosomal acid glucosylceramidase (Homo sapiens) (P04062 whole entry, looked up): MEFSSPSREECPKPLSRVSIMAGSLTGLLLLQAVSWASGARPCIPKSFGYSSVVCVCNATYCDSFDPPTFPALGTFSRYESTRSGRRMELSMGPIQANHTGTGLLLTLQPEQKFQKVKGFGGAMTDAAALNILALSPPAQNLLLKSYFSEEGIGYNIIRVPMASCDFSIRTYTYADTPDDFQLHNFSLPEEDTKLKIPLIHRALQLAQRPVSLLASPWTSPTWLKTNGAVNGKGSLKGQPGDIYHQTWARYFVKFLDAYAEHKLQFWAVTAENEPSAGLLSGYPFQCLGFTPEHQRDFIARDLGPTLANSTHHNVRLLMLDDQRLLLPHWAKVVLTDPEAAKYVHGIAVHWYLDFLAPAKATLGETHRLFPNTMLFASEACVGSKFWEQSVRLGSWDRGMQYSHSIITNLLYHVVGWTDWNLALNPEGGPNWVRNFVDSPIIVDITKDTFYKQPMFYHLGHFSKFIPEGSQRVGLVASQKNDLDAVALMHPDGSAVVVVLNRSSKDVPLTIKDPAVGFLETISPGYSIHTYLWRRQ

A short description of experiment [5]: AP1 Signaling Pathway (AID 357; active = well fitted curve in either direction with a large enough effect, not every such curve was filed as active; note: % is set by controls: 0 for no effect and ±100 for the full control effect). The following applies: ME-180 AP-1-bla reporter, EGF-induced, beta-lactamase ratio, 5 h; at 7.69 µM (top of the series) unless noted. The method in brief: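 Read-out was the 460nm/530nm emission ratio (excitation 405nm) after CCF4 loading for 2.5 hours at room temperature. Cells carried an AP-1-driven beta-lactamase reporter, were stimulated with EC50 EGF plus compound for 5 hours, and AC50 values came from titrations.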

In experiment [6] the target is Cytochrome P450 1A2 (Homo sapiens) (UniProt P05177). Description: p450-cyp1a2 (AID 410; calls by dose curve; note: potency is the fitted concentration of half-maximal effect). Conditions: recombinant CYP1A2, luciferin-ME demethylation, luminescence; series mostly up to 57 µM. The method in brief:
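Luminescent readout of luciferin formed from Luciferin-ME by human CYP1A2; data normalized against complete inhibition by 57 uM furafylline. Enzyme 20nM, substrate 100uM at Km, 100mM KPO4 buffer, 60 min reaction at room temperature.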

A short description of experiment [7]: NFAT Signaling Pathway (AID 444; active = well fitted curve in either direction with a large enough effect, not every such curve was filed as active;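 note: carbachol stimulus at about its EC50 of 1 µM final; % is set by controls: 0 for no effect and ±100 for the full control effect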). Conditions: Jurkat NFAT-bla M1, carbachol, beta-lactamase ratio, 5 h; at 7.69 µM (top of the series) unless noted. The method in brief:
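Jurkat cells with NFAT-driven β-lactamase reporter and co-expressed M1 receptor, stimulated with carbachol (final 1 uM, ~EC50), compound titration, 5 h at 37 °C. CCF4 loaded 1 h at RT; 460/530 nm ratio gave %activity and AC50.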

A short description of experiment [8]: Stat Signaling Pathway (AID 446; active = well fitted curve in either direction with a large enough effect, not every such curve was filed as active;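 note: ME-180 cervical cancer cells given 40 pM IL-6 alongside compound; SIE-controlled beta-lactamase reporter measured as 460/530 nm FRET emission ratio; % is set by controls: 0 for no effect and ±100 for the full control effect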). The following applies: ME-180 SIE beta-lactamase reporter, IL-6 stimulated, 5 h; at 7.69 µM (top of the series) unless noted. The essentials:
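Screening format detects activators and inhibitors alike: ME-180 SIE-bla cells stimulated at 40 pM IL-6 for 5 hrs with compound, then dual-emission beta-lactamase read at 405 nm excitation.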

For experiment [9], the target named is Glucocorticoid receptor (Homo sapiens) (UniProt P04150). Description: GR-GFP Redistribution (AID 450;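 active = compounds whose dose series gives a full or clear partial fitted curve of increased nuclear translocation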; note: potency is the fitted concentration of half-maximal effect). Conditions: U2OS GR-GFP nuclear translocation, laser cytometry, 2 h.
Chain of Glucocorticoid receptor (Homo sapiens) (P04150 whole entry, looked up, the tested form may be a part): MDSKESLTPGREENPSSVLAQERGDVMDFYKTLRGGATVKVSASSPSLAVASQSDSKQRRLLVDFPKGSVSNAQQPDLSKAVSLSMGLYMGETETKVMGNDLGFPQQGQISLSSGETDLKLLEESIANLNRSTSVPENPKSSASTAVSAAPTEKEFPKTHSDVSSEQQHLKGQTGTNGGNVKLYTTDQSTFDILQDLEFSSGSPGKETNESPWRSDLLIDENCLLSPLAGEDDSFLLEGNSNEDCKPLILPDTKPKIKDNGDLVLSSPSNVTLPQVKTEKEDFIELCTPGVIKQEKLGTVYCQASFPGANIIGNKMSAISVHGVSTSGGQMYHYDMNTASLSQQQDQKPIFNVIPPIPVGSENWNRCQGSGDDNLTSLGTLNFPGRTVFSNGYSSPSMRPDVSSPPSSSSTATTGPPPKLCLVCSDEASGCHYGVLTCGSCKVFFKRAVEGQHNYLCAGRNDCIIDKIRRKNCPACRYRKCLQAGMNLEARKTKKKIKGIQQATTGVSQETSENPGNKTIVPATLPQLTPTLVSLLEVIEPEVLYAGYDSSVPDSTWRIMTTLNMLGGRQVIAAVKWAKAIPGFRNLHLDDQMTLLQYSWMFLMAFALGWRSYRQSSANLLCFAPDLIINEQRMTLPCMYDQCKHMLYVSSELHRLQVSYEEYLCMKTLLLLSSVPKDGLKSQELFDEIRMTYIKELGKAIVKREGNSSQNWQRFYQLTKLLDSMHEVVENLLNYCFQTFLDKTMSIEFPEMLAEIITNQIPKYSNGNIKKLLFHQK
Experiment [10] shares this target. Description: GR-EFC Redistribution (AID 451; calls by dose curve; note: potency is the fitted concentration of half-maximal effect). The following applies: CHO-K1 GR-EFC translocation, beta-gal luminescence, 2 h. The essentials: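 CHO-K1 cells expressing nuclear EA and GR-ED fragments of b-gal; compounds titrated up to 46 uM final, 2 h at 37 C. GR nuclear translocation read as complemented b-gal luminescence after 1 h RT detection.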
The target of experiment [11] is Mitogen-activated protein kinase 10 (Mus musculus) (UniProt Q61831). Description: JNK3 AlphaScreen Assay (AID 530; active = well fitted curve in either direction with a large enough effect, not every such curve was filed as active). Conditions: JNK3 lysate, c-Jun phosphorylation; series mostly up to 57.1 µM. The method in brief: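 Pre-activated (IL-1β/TNFα) JNK3 in HepG2 lysates phosphorylates biotin-GST-cJun(1-79), 10 uM ATP; anti-phospho-cJun(Ser73) AlphaScreen read at room temperature, pH 7.6 Tris buffer. Compounds pre-incubated 15 min as titrations.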

The target of experiment [12] is Cytochrome P450 3A4 (Homo sapiens) (UniProt P08684). The experiment can be described thus: qHTS Assay for Activators of Cytochrome P450 3A4 (AID 885). Note: nearly all actives have a fitted effect of over 65% in size. Conditions: recombinant CYP3A4, Luciferin-PPXE luminescence, 60 min; series mostly up to 57.1 µM. The method in brief:
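Steps: enzyme/substrate mix dispensed; compound added, 10 min RT; NADPH regeneration solution added, 60 min RT; luciferin detection buffer stops reaction; 20 min later luminescence measured.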

Experiment [13] in a line: Confirmation and Secondary Assay for Modulators of Hemoglobin Beta Chain Splicing at IVS2 654 locus (AID 910).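 Note: HeLa cells stably carrying EGFP split by mutant beta-globin IVS2-654 intron; % of control where 0% means no effect.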 The following applies: HeLa EGFP-654 splicing reporter, GFP fluorescence, 48 h; series mostly up to 38.3 µM. The method in brief: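 HeLa cells stably expressing EGFP interrupted by β-globin IVS2-654 intron, seeded overnight in Opti-MEM/2% FCS, then treated 2 days at 37 °C. Restored splicing read as total peak GFP intensity per well by laser scanning cytometry (488 nm excitation, 500–520 nm emission); 500 nM antisense PNA as control.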

Experiment [14] is described as follows: Confirmation and Secondary Assay for Modulators of Hemoglobin Beta Chain Splicing at IVS2 705 locus (AID 930).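 Note: HeLa cells stably expressing the EGFP-705 splicing reporter; GFP fluorescence per well restored by corrected splicing of the IVS2-705 intron in EGFP; % of control where 0% means no effect.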 Conditions: HeLa EGFP-705 splicing reporter, GFP fluorescence, 48 h; series mostly up to 38.3 µM. The method in brief:
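Fluorescence gain (488 nm laser, 500-520 nm PMT) reflects restored correct splicing of a mutant IVS2-705 intron inside EGFP in stably transfected HeLa cells after 2-day compound treatment.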

A short description of experiment [15]: qHTS Assay for Lipid Storage Modulators (AID 1519; calls by dose curve). Conditions: Drosophila S3 cells, BODIPY lipid droplet/cell ratio, laser cytometry, cells loaded with oleic acid. The method in brief: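 Cells seeded at 5,000 per well were treated with compounds over a concentration series and loaded with oleic acid (400 uM, as added). Lipid droplet fluorescence (488 nm excitation, 500-530 nm channel) was read by laser-scanning cytometry and normalized to 20 uM Triacsin C.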

Experiment [16] concerns the target 3',5'-cyclic-AMP phosphodiesterase 4B (Homo sapiens) (UniProt Q07343). The experiment can be described thus: qHTS Assay for Inhibitors of PDE-IV (AID 607; active = well fitted activation curve with a large enough effect in the main read-out, with a control signal flat, not every such curve was filed as active; note: % of control where 0% means no effect). Conditions: HEK293 ACTOne CNG channel cells, membrane potential fluorescence; series mostly up to 22.9 µM. The essentials:
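The readout is membrane depolarisation from a cAMP-sensing CNG channel, detected with a potential dye at ex 535/em 590. Cells were HEK293-derived (endogenous PDE-IV) at 1000 cells/well, titrated up to 22.9 uM final.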

Experiment [17] addresses Cytochrome P450 2D6 (Homo sapiens) (UniProt P10635). The experiment can be described thus: qHTS Assay for Inhibitors and Substrates of Cytochrome P450 2D6 (AID 891). Note: potency is the fitted concentration of half-maximal effect; nearly all actives have a fitted effect of over 60% in size. The following applies: recombinant CYP2D6, luciferin-ME EGE luminescence; series mostly up to 57.1 µM. The method in brief: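 Human CYP2D6 (5 nM) with 30 uM Luciferin-ME EGE (at Km) in 100 mM KPO4, compound preincubated 10 min, then NADPH regeneration system for 60 min at room temperature. Luciferin read by luminescence; normalized to 1.43 uM quinidine.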

Experiment [18] concerns the target Ubiquitin carboxyl-terminal hydrolase 1 (Homo sapiens) (UniProt O94782). The experiment can be described thus: Inhibitors of USP1/UAF1: Pilot qHTS (AID 504865).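 Note: rhodamine fluorescence freed from ubiquitin-rhodamine substrate followed over time; top concentration of the series differs between compounds; % is set by controls: 0 for no effect and ±100 for the full control effect; nearly all actives have a fitted effect of over 35% in size.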 Conditions: purified USP1/UAF1, Ub-rhodamine cleavage fluorescence; series mostly up to 54.9 µM. The essentials: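 In 50mM HEPES pH 7.8 containing 0.5mM EDTA, 1mM TCEP, 0.1 mg/ml BSA and 0.01% Tween-20, 1nM USP1/UAF1 is exposed to compound for 15 min, then Ub-Rho (150nM final) is added and fluorescence is read over time.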

Inconclusive results are not listed. Activity calls are given as the source filed them. Unless noted, calls come from the whole dose curve; as a rule, active = well fitted curve in the direction sought with a large enough effect; inconclusive = small, poorly fitted or top-dose-only effect, or another doubt; inactive = no such curve, though single readings can be large; an effect the other way counts as inactive or inconclusive.

Chain of Cytochrome P450 3A4 (Homo sapiens) (P08684 whole entry, looked up): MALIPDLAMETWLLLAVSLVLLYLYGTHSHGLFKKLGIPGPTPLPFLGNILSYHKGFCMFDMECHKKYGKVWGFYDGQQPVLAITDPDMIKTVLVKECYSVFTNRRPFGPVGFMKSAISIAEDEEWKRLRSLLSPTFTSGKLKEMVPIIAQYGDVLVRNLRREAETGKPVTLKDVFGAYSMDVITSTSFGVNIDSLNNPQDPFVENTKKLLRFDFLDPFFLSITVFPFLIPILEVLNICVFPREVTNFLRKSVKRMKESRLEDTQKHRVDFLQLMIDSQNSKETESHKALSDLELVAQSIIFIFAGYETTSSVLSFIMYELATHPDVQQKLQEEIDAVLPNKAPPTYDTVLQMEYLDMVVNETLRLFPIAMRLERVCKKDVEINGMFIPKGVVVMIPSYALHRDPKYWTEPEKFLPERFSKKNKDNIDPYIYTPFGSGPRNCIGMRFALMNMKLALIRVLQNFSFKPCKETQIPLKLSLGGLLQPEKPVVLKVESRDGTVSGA
Chain of Cytochrome P450 1A2 (Homo sapiens) (P05177 whole entry, looked up): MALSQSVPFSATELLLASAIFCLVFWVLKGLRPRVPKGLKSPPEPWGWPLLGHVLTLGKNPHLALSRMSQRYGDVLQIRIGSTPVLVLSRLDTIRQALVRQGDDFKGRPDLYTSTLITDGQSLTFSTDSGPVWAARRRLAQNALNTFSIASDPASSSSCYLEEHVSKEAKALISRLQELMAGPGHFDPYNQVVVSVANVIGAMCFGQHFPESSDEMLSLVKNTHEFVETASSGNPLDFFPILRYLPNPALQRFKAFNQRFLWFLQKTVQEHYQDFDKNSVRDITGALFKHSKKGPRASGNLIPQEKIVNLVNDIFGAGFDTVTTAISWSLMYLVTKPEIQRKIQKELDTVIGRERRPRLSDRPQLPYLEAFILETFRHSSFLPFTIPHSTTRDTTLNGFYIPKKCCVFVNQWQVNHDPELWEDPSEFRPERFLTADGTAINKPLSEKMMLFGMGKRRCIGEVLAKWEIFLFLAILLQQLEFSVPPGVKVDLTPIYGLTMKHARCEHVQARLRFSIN
Chain of 3',5'-cyclic-AMP phosphodiesterase 4B (Homo sapiens) (Q07343 whole entry, looked up): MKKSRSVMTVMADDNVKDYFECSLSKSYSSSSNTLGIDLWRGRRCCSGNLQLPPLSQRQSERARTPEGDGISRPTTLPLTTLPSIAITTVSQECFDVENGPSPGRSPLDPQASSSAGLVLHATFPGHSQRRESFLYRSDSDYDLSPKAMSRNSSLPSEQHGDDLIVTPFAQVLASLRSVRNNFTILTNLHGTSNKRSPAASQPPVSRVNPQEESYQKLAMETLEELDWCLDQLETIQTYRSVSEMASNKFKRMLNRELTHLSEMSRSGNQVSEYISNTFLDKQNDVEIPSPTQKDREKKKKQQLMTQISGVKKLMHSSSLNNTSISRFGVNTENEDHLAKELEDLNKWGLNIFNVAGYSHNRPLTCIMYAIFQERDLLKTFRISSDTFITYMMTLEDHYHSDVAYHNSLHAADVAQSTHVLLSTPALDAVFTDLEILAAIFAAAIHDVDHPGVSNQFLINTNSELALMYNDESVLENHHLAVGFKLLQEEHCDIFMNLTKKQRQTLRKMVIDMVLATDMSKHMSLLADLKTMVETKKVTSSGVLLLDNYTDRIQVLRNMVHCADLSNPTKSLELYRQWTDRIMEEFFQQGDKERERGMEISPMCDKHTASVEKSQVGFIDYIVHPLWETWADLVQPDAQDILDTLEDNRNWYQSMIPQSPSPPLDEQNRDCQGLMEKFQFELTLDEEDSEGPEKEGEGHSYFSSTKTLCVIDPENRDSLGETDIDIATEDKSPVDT
Chain of Ubiquitin carboxyl-terminal hydrolase 1 (Homo sapiens) (O94782 whole entry, looked up): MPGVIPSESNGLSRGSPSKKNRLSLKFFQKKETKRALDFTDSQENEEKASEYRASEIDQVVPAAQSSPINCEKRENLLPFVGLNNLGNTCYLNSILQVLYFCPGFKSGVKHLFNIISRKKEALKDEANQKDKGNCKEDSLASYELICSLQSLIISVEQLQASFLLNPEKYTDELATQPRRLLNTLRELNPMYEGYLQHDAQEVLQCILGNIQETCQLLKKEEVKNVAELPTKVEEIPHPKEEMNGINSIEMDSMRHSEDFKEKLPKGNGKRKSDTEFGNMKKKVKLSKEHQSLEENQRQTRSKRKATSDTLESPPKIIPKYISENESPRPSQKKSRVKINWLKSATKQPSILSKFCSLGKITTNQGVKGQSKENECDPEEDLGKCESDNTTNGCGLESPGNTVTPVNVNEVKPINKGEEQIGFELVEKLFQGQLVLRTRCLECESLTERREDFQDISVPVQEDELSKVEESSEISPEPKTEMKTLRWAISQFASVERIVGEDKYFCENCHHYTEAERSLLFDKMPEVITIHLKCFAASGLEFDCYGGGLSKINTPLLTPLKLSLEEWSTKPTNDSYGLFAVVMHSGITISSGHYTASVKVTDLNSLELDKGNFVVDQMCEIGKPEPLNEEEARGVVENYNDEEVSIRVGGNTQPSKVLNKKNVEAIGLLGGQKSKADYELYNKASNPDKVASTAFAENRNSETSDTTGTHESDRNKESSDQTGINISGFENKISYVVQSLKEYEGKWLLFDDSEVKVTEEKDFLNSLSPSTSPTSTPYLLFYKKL
Chain of Cytochrome P450 2D6 (Homo sapiens) (P10635 whole entry, looked up): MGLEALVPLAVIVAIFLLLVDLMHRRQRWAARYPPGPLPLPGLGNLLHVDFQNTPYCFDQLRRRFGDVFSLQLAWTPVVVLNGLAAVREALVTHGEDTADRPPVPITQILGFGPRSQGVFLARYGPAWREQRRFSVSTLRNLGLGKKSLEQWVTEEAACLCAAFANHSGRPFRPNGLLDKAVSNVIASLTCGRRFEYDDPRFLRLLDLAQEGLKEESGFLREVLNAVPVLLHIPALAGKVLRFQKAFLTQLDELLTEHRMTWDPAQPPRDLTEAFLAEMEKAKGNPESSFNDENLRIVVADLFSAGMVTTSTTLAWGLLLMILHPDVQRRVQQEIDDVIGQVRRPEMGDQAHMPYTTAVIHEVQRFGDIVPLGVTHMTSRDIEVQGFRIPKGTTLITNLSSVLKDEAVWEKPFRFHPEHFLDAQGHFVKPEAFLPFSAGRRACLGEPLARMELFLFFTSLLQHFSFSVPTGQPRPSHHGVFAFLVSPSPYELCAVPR

As for `OC[C@H]1NC[C@H](O)[C@@H](O)[C@@H]1O`, the Potency result in [1] and in [2] was “inactive” each time. Also, in experiment [3], the max response is 6.89% (inactive).

With `CN1CCN(c2ncnc3ccc(-c4ccccc4C#N)cc23)CC1`, the Potency was > 11.4 µM (inactive) in experiment [4], 3.16 µM (active) in experiment [6], > 46 µM (inactive) in experiment [9] and > 46 µM (inactive) in experiment [10]. The figures for the activity change, negative = inhibition in experiment [5], in [7] and in experiment [15] (at 57.5 µM (top of the series)) were 15.1% (inactive), -9.23% (inactive) and 3.92% (inactive), respectively. Besides, in [8], the activity, negative = inhibition is 19.8% (inactive). Besides, the molecule was classed as inactive in experiment [11], in [13] and in experiment [14]. For the same molecule, the Potency result in [12], in experiment [1] and in experiment [2] was “inactive” throughout. Also, the max response is -20.1% in experiment [15] (measured here: cell count channel max response) and -16% in [15] (measured here: lipid channel max response).

`c1cncc(-c2nc(N3CCNCC3)c3ccccc3n2)c1`: the Potency in experiment [4] is > 11.4 µM (inactive); in experiment [6], 2.51 µM (active); in [9], > 46 µM (inactive); in experiment [10] it was > 46 µM (inactive); in experiment [17] it was 7.94 µM (active); in experiment [2], 22.4 µM (active). The activity change, negative = inhibition in experiment [5] was 8.36% (inactive); in experiment [7] it was 7.65% (inactive). Further, the activity, negative = inhibition in experiment [8] is 4.77% (inactive). The outcome in [11] was inactive. The Potency entry in experiment [16], in [12], in experiment [18] and in experiment [1] was “inactive” in each case. For the same molecule, the max response in [3] was 15.1% (inactive).
